Compounds without any hit were thinned out: in the full panel of roughly 83,000, 20% have a hit.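 Single-concentration screen, 48 h exposure, 96-well plates. Endpoint: percent growth. Below 10 = active.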 Activity calls are given as the source filed them.
Tests used:
Experiment in all cases: NCI-60 one-dose screen, 48 h (100 = growth as untreated, 0 = no growth, -100 = all killed)
NCI-H226 lung = settings: 10 µM unless noted
NCI-H322M lung = settings: 10 µM unless noted
A549/ATCC NSCLC = settings: 10 µM unless noted
MALME-3M melanoma = settings: 10 µM unless noted
SNB-75 CNS = settings: 10 µM unless noted
EKVX NSCLC = settings: 10 µM unless noted
SR leukemia = settings: 10 µM
OVCAR-5 ovarian = settings: 10 µM unless noted
OVCAR-4 ovarian = settings: 10 µM unless noted
SK-OV-3 ovarian = settings: 10 µM unless noted
IGROV1 ovarian = settings: 10 µM
NCI/ADR-RES ovarian = settings: 10 µM unless noted
TK-10 renal = settings: 10 µM unless noted
ACHN renal = settings: 10 µM unless noted
HOP-92 NSCLC = settings: 10 µM unless noted
NCI-H522 lung = settings: 10 µM unless noted
COLO 205 colon = settings: 10 µM
SK-MEL-2 melanoma = settings: 10 µM unless noted
HOP-62 NSCLC = settings: 10 µM unless noted

SMILES	growth (NCI-H226 lung)	growth (NCI-H322M lung)	growth (A549/ATCC NSCLC)	growth (MALME-3M melanoma)	growth (SNB-75 CNS)	growth (EKVX NSCLC)	growth (SR leukemia)	growth (OVCAR-5 ovarian)	growth (OVCAR-4 ovarian)	growth (SK-OV-3 ovarian)	growth (IGROV1 ovarian)	growth (NCI/ADR-RES ovarian)	growth (TK-10 renal)	growth (ACHN renal)	growth (HOP-92 NSCLC)	growth (NCI-H522 lung)	growth (COLO 205 colon)	growth (SK-MEL-2 melanoma)	growth (HOP-62 NSCLC)
ClCCN(CCCl)c1ccc(/C=C\c2ccnc3ccccc23)cc1	69.1% (inactive)	92.3% (inactive)	71% (inactive)	74.4% (inactive)	84.6% (inactive)	81% (inactive)	48.2% (inactive)	119% (inactive)	82.3% (inactive)	101% (inactive)	81.6% (inactive)	80.4% (inactive)							
CC1(C)CC(=O)CC(C)(C)N1N=O	104% (inactive)	121% (inactive)	107% (inactive)	130% (inactive)	78.7% (inactive)	112% (inactive)	109% (inactive)		113% (inactive)	105% (inactive)	122% (inactive)	100% (inactive)	91.8% (inactive)	103% (inactive)					
[Cl][Hg][n]1cnc2c(Cl)c(Cl)c(Cl)cc21	119% (inactive)	93.4% (inactive)	86.7% (inactive)	97.6% (inactive)		81.7% (inactive)	80.1% (inactive)	132% (inactive)	109% (inactive)	113% (inactive)		104% (inactive)	108% (inactive)	97.9% (inactive)	116% (inactive)	50.2% (inactive)			
C1CNC2CCCC2C1 (stereo not drawn)	98.1% (inactive)	104% (inactive)	110% (inactive)	99.4% (inactive)	86.3% (inactive)			103% (inactive)	102% (inactive)	108% (inactive)	117% (inactive)	109% (inactive)	103% (inactive)			91.7% (inactive)	102% (inactive)	106% (inactive)	
C=CCC1(CC)C(=O)NC(=S)NC1=O	104% (inactive)		102% (inactive)	108% (inactive)	104% (inactive)	105% (inactive)	96.7% (inactive)	101% (inactive)	110% (inactive)	97.1% (inactive)		104% (inactive)	111% (inactive)	101% (inactive)	80.6% (inactive)	93.5% (inactive)	97.3% (inactive)	99.3% (inactive)	97.9% (inactive)
C#CC1(O)CCC2(C)C(CCC3C4CCC(=O)C4(C)CCC32)C1 (stereo not drawn)	86.4% (inactive)		92% (inactive)	103% (inactive)	84.4% (inactive)	89.3% (inactive)	94.5% (inactive)	99.8% (inactive)	95.8% (inactive)	97.6% (inactive)	104% (inactive)	96.4% (inactive)	91.7% (inactive)	97.8% (inactive)	86.1% (inactive)	86.9% (inactive)	106% (inactive)	92% (inactive)	94.3% (inactive)
O=S(=O)(O)c1ccc(-c2ccc([As](=O)(O)O)cc2)cc1	110% (inactive)	104% (inactive)	94.4% (inactive)	101% (inactive)	87.1% (inactive)	101% (inactive)	101% (inactive)	106% (inactive)	99.4% (inactive)	105% (inactive)	107% (inactive)	108% (inactive)	95.5% (inactive)	105% (inactive)	-91% (active)	88.8% (inactive)	114% (inactive)	101% (inactive)	98.6% (inactive)
O=[N+]([O-])c1cc([N+](=O)[O-])c(Cl)c(Cl)c1Cl	52.8% (inactive)	96.5% (inactive)	80.3% (inactive)	-48.1% (active)	59.6% (inactive)	67.4% (inactive)	-5% (active)	65.6% (inactive)		101% (inactive)	22% (inactive)		-99.5% (active)	-87.1% (active)	2.39% (active)	-86.5% (active)	-82.7% (active)	-23.8% (active)	
CN(Cc1cccnc1)N=O	92.3% (inactive)		94.5% (inactive)	96.6% (inactive)	85.1% (inactive)	99.9% (inactive)	98.4% (inactive)		102% (inactive)	99.4% (inactive)	99.7% (inactive)	100% (inactive)	91.6% (inactive)	103% (inactive)	95.3% (inactive)	89.9% (inactive)	105% (inactive)	89% (inactive)	93.1% (inactive)
Nc1cccc2c1Oc1ccccc1O2	86.2% (inactive)	102% (inactive)	97% (inactive)	97.3% (inactive)	133% (inactive)	99.7% (inactive)	102% (inactive)	98.3% (inactive)	115% (inactive)	184% (inactive)	2.63% (active)	113% (inactive)			80.3% (inactive)		134% (inactive)		
CC1(C)N=C(N)N=C(N)N1c1ccc(CCCCc2ccc(S(=O)(=O)F)cc2)cc1	36.8% (inactive)	31.2% (inactive)	14% (inactive)	52.8% (inactive)	63.7% (inactive)		38% (inactive)	41.2% (inactive)	86.1% (inactive)		30.2% (inactive)	113% (inactive)	14.1% (inactive)				41.9% (inactive)		
CCC(CC)(c1ccccc1)C(OC(N)=O)c1ccccc1 (stereo not drawn)	81.8% (inactive)	85% (inactive)	76% (inactive)		74.8% (inactive)			111% (inactive)	83.7% (inactive)	66.5% (inactive)	73.4% (inactive)			87.4% (inactive)		78.6% (inactive)	86.7% (inactive)	79.2% (inactive)	
CC(=O)[O][Hg][c]1ccccc1	81.9% (inactive)	40.1% (inactive)		-88% (active)	-65.9% (active)	-35.7% (active)	-31.3% (active)		-25.2% (active)	-5.18% (active)	-55.1% (active)	-39.1% (active)				-32.8% (active)	-98.5% (active)		
CC12CCC(=O)C=C1C(O)CC1C2CCC2(C)C(O)CCC12 (stereo not drawn)	94.7% (inactive)	98% (inactive)	101% (inactive)	95.9% (inactive)	94.5% (inactive)	107% (inactive)	106% (inactive)	108% (inactive)		115% (inactive)	106% (inactive)	108% (inactive)	104% (inactive)	117% (inactive)	103% (inactive)	106% (inactive)	112% (inactive)	105% (inactive)	
CCC1([N+](=O)[O-])COP(=O)(NCc2cccnc2)OC1 (stereo not drawn)	99.9% (inactive)	111% (inactive)	102% (inactive)		104% (inactive)	106% (inactive)	105% (inactive)	99.7% (inactive)	112% (inactive)		118% (inactive)	112% (inactive)	109% (inactive)	113% (inactive)		109% (inactive)	119% (inactive)	111% (inactive)	
CCC(/C=C(C)/C=C/C(=O)c1c(O)c(-c2ccc(O)cc2)c[nH]c1=O)CO (stereo not drawn)	106% (inactive)	96% (inactive)	90.2% (inactive)		91.3% (inactive)	89.2% (inactive)	19.9% (inactive)					96.2% (inactive)	130% (inactive)	104% (inactive)	26.2% (inactive)		124% (inactive)	88.7% (inactive)	
CCOc1ccc(C(O)CN(C)Cc2ccccc2)cc1Cl (stereo not drawn)	92.1% (inactive)	102% (inactive)	102% (inactive)	104% (inactive)	92.9% (inactive)	95.7% (inactive)		102% (inactive)	103% (inactive)	109% (inactive)		99.4% (inactive)	102% (inactive)	109% (inactive)	75.4% (inactive)	97.1% (inactive)	105% (inactive)		
CC12CCC3C(CC=C4CC(O)CCC43C)C1C/C(=C\N1CCOCC1)C2=O (stereo not drawn)	93.2% (inactive)	113% (inactive)		110% (inactive)	83.5% (inactive)	96.1% (inactive)	98.4% (inactive)	98.1% (inactive)		111% (inactive)	119% (inactive)		96% (inactive)	99.6% (inactive)		83.3% (inactive)	116% (inactive)	106% (inactive)	
CNC(=O)Oc1cccc(OC)c1	102% (inactive)	132% (inactive)		115% (inactive)		95.5% (inactive)			105% (inactive)		118% (inactive)	106% (inactive)	125% (inactive)	109% (inactive)	125% (inactive)	96.5% (inactive)	119% (inactive)		
Cc1ccc2oc(=O)c3c(c2c1)OC(N)=C(C#N)C3c1ccco1 (stereo not drawn)	91.9% (inactive)	98.8% (inactive)	97% (inactive)	99% (inactive)		94.9% (inactive)	107% (inactive)		114% (inactive)		104% (inactive)	102% (inactive)	108% (inactive)	101% (inactive)		91.6% (inactive)		112% (inactive)	
C1CN1c1nc(N2CC2)nc(N2CC2)n1	58.6% (inactive)	78.1% (inactive)	59.8% (inactive)	49.7% (inactive)	-17.6% (active)	86.3% (inactive)	6.79% (active)	64.5% (inactive)	44.6% (inactive)	38.1% (inactive)	-3.62% (active)	36.8% (inactive)	78.3% (inactive)	-29.7% (active)		-12.1% (active)	61.4% (inactive)	76.9% (inactive)	
CNC(C)Cc1ccccc1 (stereo not drawn) (tested in a mixture with another compound)	99.5% (inactive)	89.2% (inactive)	92.3% (inactive)	103% (inactive)	100% (inactive)		108% (inactive)	88.1% (inactive)	104% (inactive)	92.8% (inactive)	101% (inactive)			95.7% (inactive)		82.4% (inactive)	102% (inactive)		

Source: PubChem BioAssay (NCI)
